SMILES strings stand for the structures. The panel holds about 83,000 compounds, 20% with a hit somewhere; the sample as a whole holds those more often.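 Note: values are percent growth. 100 is the growth of untreated cells, values between 100 and 0 indicate rising inhibition; between -100 and 0 indicates cell death.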 Values without a mark were called inactive. The source made the active and inactive calls. The calls were made as follows: active = growth percent below 10; inactive = the rest.

Data on 9 compounds can be found in PubChem BioAssay (NCI).

Among the test systems are NCI-H23 lung; NCI-H226 lung; HOP-62 NSCLC; NCI-H460 lung; NCI-H522 lung; A549/ATCC NSCLC; 786-0 renal; COLO 205 colon; DU-145 prostate; K-562 leukemia; MALME-3M melanoma; MDA-MB-231 breast; RXF 393 renal; SF-268 CNS; SF-295 CNS; SF-539 CNS; UACC-257 melanoma; M14 melanoma; NCI-H322M lung; HOP-92 NSCLC.
What all share (assay): NCI-60 one-dose screen, 48 h (100 = growth as untreated, 0 = no growth, -100 = all killed)
Conditions in all cases: 10 µM unless noted

For `CCCCCCCC/C=C\CCCCCCCCOc1ccccc1CC(=O)NCC[N+]1(C)CCCCC1`, the growth is 58.9% with NCI-H23 lung; 67.1% in the assay on NCI-H226 lung; 75.9% in the assay with HOP-62 NSCLC; 50.4% in the assay with NCI-H460 lung; 38% in the assay with NCI-H522 lung; 66.3% in the assay with A549/ATCC NSCLC. The growth in the assay with 786-0 renal is 96.8%; with COLO 205 colon, 23%; with DU-145 prostate, 67.1%; with K-562 leukemia, 36.3%; with MALME-3M melanoma it was 69.8%; in the assay with MDA-MB-231 breast, 59.8%. Further, the growth was 28.6% with RXF 393 renal; 39.2% with SF-268 CNS; 97.4% with SF-295 CNS; 95.1% in the assay with SF-539 CNS; 61.5% in the assay with UACC-257 melanoma; 65.5% with M14 melanoma.
Consider `CN1CCN(c2ccc(NC(=O)c3cncnc3Nc3ccc4c(ccn4Cc4cccc(F)c4)c3)cc2)CC1`, for which the growth is 72.6% with NCI-H23 lung; 92.9% in the assay on NCI-H322M lung; 8.44% (active) in the assay with HOP-62 NSCLC; 30.7% in the assay on NCI-H460 lung; 59.9% in the assay with HOP-92 NSCLC; 75.6% in the assay on NCI-H522 lung. Besides, the growth with A549/ATCC NSCLC was 43.2%; with 786-0 renal it was -38.4% (active); with COLO 205 colon, -34% (active); in the assay with DU-145 prostate, 54%; in the assay with K-562 leukemia it was 2.74% (active); with MALME-3M melanoma, -82.6% (active). The growth in the assay on MDA-MB-231 breast is 11.9%; with RXF 393 renal, 31%; in the assay on SF-268 CNS, 71%; in the assay with SF-295 CNS, 80.8%; with SF-539 CNS, 45%; with UACC-257 melanoma, 65.4%. Moreover, the growth with M14 melanoma was -59.3% (active).
In the case of `COc1ccc2c(c1)c(-c1nonc1-c1c[nH]c3ccc(Br)cc13)cn2C`, the growth in the assay on NCI-H23 lung is 55.6%; in the assay on HOP-62 NSCLC, 29.6%; in the assay on NCI-H460 lung, 23.7%; with HOP-92 NSCLC, 75.6%; in the assay with NCI-H522 lung, 11.3%; in the assay on A549/ATCC NSCLC, 28.1%. Also, the growth was 58.6% with 786-0 renal; 23.9% in the assay with COLO 205 colon; 61.2% with DU-145 prostate; 11.5% in the assay with K-562 leukemia; 46.3% in the assay on MALME-3M melanoma; 43.4% with MDA-MB-231 breast. Moreover, the growth was 67% in the assay on RXF 393 renal; 48.3% in the assay on SF-268 CNS; 40.2% in the assay with SF-295 CNS; 56.6% in the assay with SF-539 CNS; 64.7% with UACC-257 melanoma; 20.8% in the assay with M14 melanoma.
As to `S=c1ssnc1-c1cccs1`, the growth is 85% in the assay with NCI-H23 lung; 103% in the assay with HOP-62 NSCLC; 107% with NCI-H460 lung; 80.5% in the assay with HOP-92 NSCLC; 96.3% in the assay on NCI-H522 lung; 117% in the assay with A549/ATCC NSCLC. Moreover, the growth was 65.1% in the assay on 786-0 renal; 115% in the assay on COLO 205 colon; 123% with DU-145 prostate; 73.3% in the assay with K-562 leukemia; 66.3% with MALME-3M melanoma; 88.8% with MDA-MB-231 breast. The growth is 116% with RXF 393 renal; 97.9% in the assay with SF-268 CNS; 78.3% in the assay with SF-295 CNS; 106% in the assay with SF-539 CNS; 107% in the assay with UACC-257 melanoma; 94.2% in the assay on M14 melanoma.
As for `C[C@@H](CO)[C@@H]1CC[C@]2(C(=O)N3CCN(C)CC3)CC[C@]3(C)[C@H](CC[C@@H]4[C@@]5(C)CC[C@H](O)C(C)(C)[C@@H]5CC[C@]43C)[C@@H]12`, the growth with NCI-H23 lung is 78.5%; with HOP-62 NSCLC, 116%; in the assay with NCI-H460 lung it was 49.4%; in the assay with HOP-92 NSCLC, 47.7%; in the assay with NCI-H522 lung it was 74.1%; with A549/ATCC NSCLC, 88.6%. Moreover, the growth in the assay on 786-0 renal was 74%; in the assay with COLO 205 colon, 90.2%; with DU-145 prostate it was 67.7%; in the assay on K-562 leukemia, 4.66% (active); in the assay on MALME-3M melanoma it was 105%; with MDA-MB-231 breast, 82.8%. The growth was 81.5% with RXF 393 renal; 56.7% with SF-268 CNS; 90.4% with SF-295 CNS; 86.1% with SF-539 CNS; 98% in the assay on UACC-257 melanoma; 101% in the assay on M14 melanoma.
Regarding `c1ccc2cc(Cn3c[n+](Cc4ccc5ccccc5c4)c4ccccc43)ccc2c1`, the growth in the assay on NCI-H23 lung is -0.737% (active); in the assay on NCI-H322M lung, 34.6%; with HOP-62 NSCLC it was 3.98% (active); in the assay with NCI-H460 lung, -34.2% (active); with NCI-H522 lung it was -28.8% (active); in the assay with A549/ATCC NSCLC it was 30.9%. The growth is -68.2% (active) in the assay with 786-0 renal; -80.7% (active) in the assay with COLO 205 colon; 15% in the assay on DU-145 prostate; -49.7% (active) in the assay with K-562 leukemia; -17.8% (active) in the assay on MALME-3M melanoma; -54.1% (active) in the assay on MDA-MB-231 breast. Moreover, the growth with RXF 393 renal is -56.5% (active); with SF-268 CNS it was -30.5% (active); with SF-295 CNS, 6.18% (active); in the assay with SF-539 CNS it was 17.7%; in the assay with UACC-257 melanoma it was -38.6% (active); in the assay on M14 melanoma, -80.6% (active).
Regarding `S=c1[nH]c2cc(Cl)ccc2o1`, the growth is 104% in the assay on NCI-H23 lung; 107% in the assay on NCI-H322M lung; 102% with HOP-62 NSCLC; 100% in the assay with NCI-H460 lung; 82.6% with HOP-92 NSCLC; 102% with NCI-H522 lung. Also, the growth in the assay with A549/ATCC NSCLC is 118%; in the assay with 786-0 renal, 92.7%; in the assay with COLO 205 colon it was 110%; with DU-145 prostate, 102%; with K-562 leukemia, 90.7%; with MALME-3M melanoma it was 102%. Further, the growth in the assay with MDA-MB-231 breast was 89%; with RXF 393 renal, 104%; in the assay with SF-268 CNS, 105%; in the assay with SF-295 CNS it was 99.2%; in the assay with SF-539 CNS, 106%; in the assay with UACC-257 melanoma, 113%. The growth with M14 melanoma is 94.3%.
Take `COc1ccc2c(c1)c(-c1ccc(-c3cn(C)c4ccc(OC)cc34)[nH]1)cn2C`: the growth with NCI-H23 lung was 34.2%; in the assay on NCI-H322M lung, 71%; with HOP-62 NSCLC, 83.3%; with NCI-H460 lung, 30.1%; with HOP-92 NSCLC, -7.36% (active); in the assay on NCI-H522 lung it was -47.8% (active). Also, the growth with A549/ATCC NSCLC is 28.8%; in the assay on 786-0 renal it was 65%; with COLO 205 colon, -58.2% (active); in the assay with DU-145 prostate, 66.2%; in the assay with K-562 leukemia, 0.411% (active); with MALME-3M melanoma, 30.2%. Besides, the growth in the assay with MDA-MB-231 breast was -3.99% (active); in the assay with RXF 393 renal, -28.5% (active); with SF-268 CNS it was 9.71% (active); in the assay on SF-295 CNS, 44.5%; with SF-539 CNS, -57.3% (active); with UACC-257 melanoma, 87%. Moreover, the growth in the assay on M14 melanoma is 43.6%.
On to `COc1cc(-c2cc(-c3ccc(Nc4ncnc5cc(Cl)ccc45)cc3)nc(N3CCN(C)CC3)n2)cc(OC)c1OC`, for which the growth was 108% in the assay on NCI-H23 lung; 104% in the assay on NCI-H322M lung; 94.4% with HOP-62 NSCLC; 100% with NCI-H460 lung; 85.8% with NCI-H522 lung; 89.2% in the assay on A549/ATCC NSCLC. Also, the growth in the assay on 786-0 renal is 45.2%; in the assay on COLO 205 colon it was 90.6%; in the assay on DU-145 prostate, 98.9%; in the assay with K-562 leukemia, 56%; in the assay with MALME-3M melanoma, 71%; in the assay on MDA-MB-231 breast it was 51.7%. Besides, the growth was -1.57% (active) in the assay on RXF 393 renal; 76.9% in the assay on SF-268 CNS; 111% with SF-295 CNS; 32.9% with SF-539 CNS; 117% with UACC-257 melanoma; 80.8% in the assay with M14 melanoma.
